From PubChem
Hits are enriched below; roughly 1.5% of the tested compounds scored in any of these assays.
BRCA1 expr act: qHTS Assay to Identify Small Molecule Activators of BRCA1 Expression; actives 1.1% (n = 380,000); MCF7-BRCA1-FFLuc reporter, luminescence, 48 h; response scale: scaled: vehicle 0%, 10 µM genistein 100%; Potency, µM (doses to about 46.1 µM), actives largely listed as activators; note: nearly all actives have a fitted effect of over 80% in size
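MCF7 cells carrying a BRCA1-firefly luciferase reporter (2000 cells/well, phenol-red free MEM) were attached for 2 h at 37 °C, then given compounds for 48 h. Luminescence was read 15 min after luciferase reagent; activity normalized to genistein (10 microM) and DMSO.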
Akt phos inh: HTS Assay for Inhibitors of Akt Phophorylation: Primary Screen. actives 0.32% (n = 360,000). activity change, % for hits at 50 µM. Neuro2A IGF-stimulated pAkt S473 HTRF, 20 min; active compounds read low. AID 651550, 2012; in the data active = activity change below about -80%; inconclusive = mostly about -51% to -80%
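Neuro2A cells (4,500/well, DMEM with 0.5% FBS) were treated with compound at a single 50 µM final concentration, stimulated with 6 nM IGF for 20 min at 37 °C, and lysed. Phospho-Akt Ser473 was read by HTRF as 665/615 ratio ×10^4.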
TCR act: Activators of T cell receptors: qHTS campaign; primary human leukocytes, anti-CD3, IL-2 HTRF, 48 h; Potency, µM (series often up to 9.22 µM), actives largely listed as activators; 330,000 tested, under 10 active; AID 504894, 2011
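48 hr co-incubation of compounds, a-CD3 beads and primary human leukocytes; IL-2 quantified homogeneously by HTRF with anti-IL-2 K and d2 conjugates.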
PINK1 modulator: A Quantitative High throughput Screen to Identify Chemical Modulators of PINK1 Expression | Potency, µM (highest dose often 76.6 µM), usual class: activators | actives 0.2% (n = 410,000) | PINK1 immunofluorescence, high-content cytometry, 24 h | AID 624263, 2012; active = well fitted activation curve with a large enough effect; inconclusive = small, poorly fitted or top-dose-only effect; cell line not stated here; note: nearly all actives have a fitted effect of over 65% in size
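Measures PINK1 amount and localization on or inside mitochondria by immunofluorescence. Stable cells get compounds at 5 concentrations for 24 hours before fixation and staining; CCCP controls included.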
A number is an active result; - = inactive; ? = inconclusive; . = no result given. Unless noted, calls come from the whole dose curve; as a rule, active = well fitted curve in the direction sought with a large enough effect; inconclusive = small, poorly fitted or top-dose-only effect, or another doubt; inactive = no such curve, though single readings can be large; an effect the other way counts as inactive or inconclusive.

SMILES	BRCA1 expr act	Akt phos inh	TCR act	PINK1 modulator
CC(=O)Nc1ccccc1-c1nc(CNC(=O)c2ccc(-c3ccccc3F)cc2)c(C)o1	.	.	.	-
Cc1nc(NCc2cnn(C)c2C)sc1-c1ccn(CC2COc3ccccc3O2)n1 (centres undefined)	.	.	.	-
OCCN1CCN(Cc2ccc3c(c2)CN(Cc2cnc(-c4ccccc4)s2)CCO3)CC1	.	.	.	-
Brc1ccc(-c2cn3cccnc3n2)cc1	3.55µM	-	-	-
O=C(Nc1ccc(Cl)c(Cl)c1)Nc1ccccc1O	2.8µM	-	.	?
COC(=O)N/N=C/c1ccc([N+](=O)[O-])o1	-	-115%	-	-
O=c1[nH]cnc2cc(-c3ccccc3)sc12	2.82µM	-	-	-
CCCCOc1ccc(-c2cn3ccccc3n2)cc1[N+](=O)[O-]	?	-	-	-
CCCCN(CCCC)CC1OCc2ccccc2CO1	-	-	.	3.98µM
Cc1ncc2c(c1CNC(=O)c1cncs1)CCN(C(=O)c1ccsc1)C2	.	.	.	-
O=S(=O)(c1ccc(Br)cc1)N1CCN(c2cc(-c3ccccc3)nc3ncnn23)CC1	-	.	-	-
CCCCC(=O)N(CCOC)c1nnc(-c2ccc(OC)cc2)s1	-	-103.4%	-	-
O=C1NC(=S)N/C1=C/c1cccc2ccccc12	13µM	-	-	-
COC(=O)C1CCN(Cc2ccc3c(c2)CN(C(=O)c2ccc4nc(C)c(C)nc4c2)CCO3)CC1	.	.	.	-
Cc1c(C(=O)Nc2ccc(Cl)cc2)c2ccccn2c1C(=O)c1ccc(F)cc1	-	-110%	-	?
Fc1ccccc1CSCc1nc2ccccc2[nH]1	5.62µM	-	-	-
CCC(CO)[n+]1c(C)cc(/C=C2\Sc3ccccc3N2Cc2ccccc2)cc1C (centres undefined)	-	-	-	11µM
O=C1NC(=O)C(=CC=Cc2ccccc2)S1	10µM	-	.	-
COc1cc2c(NC3CCN(C)CC3)nc(N3CCCCC3)nc2cc1OCCCN(C)C	-	.	.	-
CC(=O)Nc1ccc(NC(=S)NC(=O)c2oc3ccccc3c2C)cc1	-	-	-	-
Cc1nc(-c2ccc(S(=O)(=O)Nc3ccc(C#N)cc3)cc2)co1	-	.	.	-
CCCc1ccc2oc(C(=O)NCCc3cnn(C)c3)c(C)c2c1	8.9µM	-	-	?
O=C(NCC1CCCCC1)c1ccc(F)cc1Cl	5.6µM	-	.	-
COc1ccc2c(c1)CCc1cnc(-n3ncc(C(=O)N(C)CCc4ccccn4)c3C)nc1-2	.	.	.	-
COc1ccc(N(C(=O)c2ccco2)S(=O)(=O)c2cccs2)cc1	-	-113.1%	-	-
SMILES	BRCA1 expr act	Akt phos inh	TCR act	PINK1 modulator
N#CC(C(=O)NCCc1ccccc1)c1nc2ccccc2nc1N1CCCCC1 (centres undefined)	-	-	-	-
CCOC(=O)c1cnn2c(C)cc(-c3ccc(F)cc3)nc12	2.8µM	-	-	-
Cc1cc(NC(=O)c2cccc(Cl)c2)n[nH]1	3.98µM	-	-	-
CC(=O)c1ccc(NC(=O)CCc2c(C)nn(-c3ccc(N4CCCCC4)nn3)c2C)cc1	.	.	.	-
Cc1ccc(C)c(OCc2cc(C(=O)N3CCOCC3)no2)c1	18µM	.	-	-
Cc1ccccc1OCC(=O)O/N=C(\N)Cc1cccs1	-	-	-	.
COc1cc(NC(=O)CSc2nc3ccccc3cc2Cc2ccccc2)cc(OC)c1	-	-	.	?
O=C(Nc1ccc(N2CCCC2)cc1)c1cc2ccccc2o1	8.91µM	-	-	-
N#Cc1c(NC(=O)c2ccccc2)sc2c1CCCCC2	?	-	-	-
O=C(NCc1nnc2n1CCN(Cc1cccc(C(F)(F)F)c1)CC2)c1ccncc1	.	.	.	-
CC(NC(=O)c1cc(COc2c(F)cccc2F)on1)c1cnn(-c2ccccc2)c1 (centres undefined)	7.1µM	-	-	-
COc1cc2c(NC3CCN(C(C)C)CC3)nc(N3CCCN(C)CC3)nc2cc1OCCOCCN(C)C	-	.	.	-
Cc1ccccc1NC(=S)NNc1ncc(C(F)(F)F)cc1Cl	-	-	-	-
CCC1(C2CCN(C(=O)c3ccc(C)c(C)c3)CC2)NC(=O)N(CCc2scnc2C)C1=O (centres undefined)	.	.	.	-
CCn1c(NC(=O)c2cccc(Cn3cc(Cl)cn3)c2)nc2ccccc21	-	-	-	-
Clc1ccc(CSc2nnc3ccccn23)c(Cl)c1	10µM	-	-	-
Cc1cccc(-n2ncc(C#N)c2N)c1	-	-	-	-
CCNC(=S)Nc1ccc(C)c(S(=O)(=O)Nc2ccccc2OC)c1	-	-	-	-
CCCCNC(=O)CCC(=O)Nc1ccc2nc(N3CCOCC3)cc(C)c2c1	4µM	-	-	-
CCc1nnc(NC(=O)Nc2ccc(Cl)cc2)s1	-	-	-	-
CCn1c(-c2ccccc2F)nc2cc(NC(C)=O)cc(C(=O)N3CCNC(=O)C3CC(=O)OC)c21 (centres undefined)	.	.	.	-
COc1ccc2[nH]c(C)c(C(=O)CNc3nccs3)c2c1	-	.	.	-
CC1(C(=O)O)CCCN1C(=O)c1ccc(Cl)cc1Cl (centres undefined)	-	-	.	-
CC(=O)Nc1cc(C(=O)N2CCN(C(=O)c3ccco3)CC2)cc2ncn(CCc3ccccn3)c12	.	.	.	-
O=C(Nc1ccc(N2CCCCCC2)cc1)c1ccc[nH]1	1.41µM	-	-	-
SMILES	BRCA1 expr act	Akt phos inh	TCR act	PINK1 modulator
O=C(C[n+]1cc(Br)cc2ccccc21)c1ccc(O)c(O)c1	-	.	.	-
O=C(/C=C/Nc1ccccc1)c1ccc(Oc2ncccn2)cc1	3.5µM	-	-	-
O=C(N/N=C/c1ccc2c(c1)OCO2)c1ccccn1	-	-	-	.
CC1CCN(C(=O)CSc2nnc(-c3ccccc3)o2)CC1	.	.	.	-
O=C(Oc1ccc(-c2cnc3ccccc3n2)cc1)c1cccc([N+](=O)[O-])c1	3.2µM	-	-	-
COc1ccc(-c2nnc(SCC(=O)c3cccs3)o2)cc1	7.1µM	-	-	-
COc1ccc(CN2CCCC(n3cc(C(=O)N4CCCCC4)nn3)C2)c(OC)c1 (centres undefined)	.	.	.	-
COc1ccc2nc(SCC(=O)NC(C)(C)C)[nH]c2c1	-	-	-	.
CC(=O)Nc1cccc(-c2nnc(-c3ccccc3)o2)c1	6.3µM	-	-	-
COc1ccc2oc(C(=O)NC(C)(C)C)c(C)c2c1	7.08µM	-	-	-
c1cncc(-c2noc(C34CC5CC(CC(C5)C3)C4)n2)c1	12.6µM	-	-	-
Cc1ccc(Cc2cn3cc(-c4ccc(F)cc4)nc3s2)cc1	2.2µM	.	.	-
O=C(NNC(=S)NC(=O)c1ccccc1Cl)c1cccc([N+](=O)[O-])c1	-	-	-	-
CC1CCC(NC(=O)c2ccc3c(c2)N(Cc2cccc(F)c2)C(=O)c2ccccc2S3)CC1 (centres undefined)	.	.	.	-
Cc1cc(/C=C(\C#N)C(=O)Nc2ccccc2)c(C)n1-c1cccnc1	5.6µM	-	-	-
